The values below come from PubChem BioAssay AID1209 (Sanford-Burnham Center for Chemical Genomics, 2008).

What is called inhibition is the relative decrease from the control value, in per cent.

Out of some 190,000 compounds screened, about 810 (0.43%) were called active. No stated cut-off is given here; in the data, active means inhibition above about 50%; inactive means the rest. Only a selection was taken, and actives are over-represented in it overall.

Sequence of Mannose-6-phosphate isomerase (Homo sapiens) (P34949 whole entry, looked up): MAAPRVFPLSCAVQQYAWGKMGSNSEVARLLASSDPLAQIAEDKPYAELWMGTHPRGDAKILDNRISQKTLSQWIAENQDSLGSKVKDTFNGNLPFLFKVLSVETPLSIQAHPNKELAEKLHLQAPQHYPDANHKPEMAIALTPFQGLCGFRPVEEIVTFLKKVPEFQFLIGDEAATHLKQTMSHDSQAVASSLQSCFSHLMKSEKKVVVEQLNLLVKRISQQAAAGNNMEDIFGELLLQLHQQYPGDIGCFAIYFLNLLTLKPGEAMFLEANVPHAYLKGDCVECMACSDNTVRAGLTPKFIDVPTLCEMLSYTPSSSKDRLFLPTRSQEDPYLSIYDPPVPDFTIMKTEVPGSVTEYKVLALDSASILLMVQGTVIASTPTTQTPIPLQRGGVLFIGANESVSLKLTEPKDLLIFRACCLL

The assay has as its target Mannose-6-phosphate isomerase (Homo sapiens) (UniProt P34949). As to the kind of experiment: inhibitors of human PMI, primary screen, biochemical, fluorescence intensity, coupled assay (AID 1209).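 Further: plate controls were DMSO vehicle for no effect and wells lacking substrate for full effect.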 Conditions: purified PMI enzyme, at 20 µM, stronger effect = higher value.
With `CCOC(=O)c1cnc2ccccc2c1NCCO`, the inhibition is -1.9% (inactive).

On to `CCN=c1scc(-c2ccco2)n1/N=C/c1ccc(OC)c(O)c1`, for which the inhibition was -0.4% (inactive).

Turning to `Nc1[nH]n2c(=O)cc(-c3ccccc3)nc2c1N=Nc1ccc2c(c1)OCO2`, the inhibition was 28% (inactive).

As to `COc1ccc(/C=N/NC(=S)Nc2ccccc2[N+](=O)[O-])cc1O`, the inhibition was 9% (inactive).

Take `CC1CCCC(C(=O)O)N1C(=O)CCSSCCC(=O)N1C(C)CCCC1C(=O)O` (centres undefined): the inhibition was -1.2% (inactive).

As for `CCN(c1ccccc1)S(=O)(=O)c1ccc(OC)c(NC(=O)CNC)c1`, the inhibition is 7.5% (inactive).

Turning to `COc1ccc(NC(=S)NN2CCN(C)CC2)cc1OC`, the inhibition is 22.9% (inactive).

For the compound `NC(N)=Nc1nc(C2COc3ccccc3O2)cs1` (centres undefined), the inhibition was -4% (inactive).

On to `Cc1oc2c(c1C(=O)c1ccc(Cl)cc1)C(=O)C(=O)c1ccccc1-2`, for which the inhibition was 63.9% (active).

With `CCC[n+]1c(C)sc2c(OC)ccc(OC)c21`, the inhibition was 3.5% (inactive).

In the case of `Cc1nccn1CC(=O)N/N=C/c1ccc(O)c(O)c1`, the inhibition is 64.4% (active).

On to `Cc1cc(C(=O)N/N=C/c2cc(N=Nc3ccccc3)ccc2O)n[nH]1`, for which the inhibition was 4.9% (inactive).

Take `COc1ccc(-n2ncc3c(=O)n(Cc4c(F)cccc4Cl)cnc32)cc1`: the inhibition is 1.8% (inactive).

`CC1(C)CC(=O)c2c(oc3cc(O)c(O)cc23)C1`: the inhibition is 47.6% (inactive).

Regarding `CCOC(=O)c1c(-c2ccccc2)cn2ccccc12`, the inhibition was 53.7% (active).

For `c1ccc(-c2nnc3sc(CN4CCC5(CC4)OCCO5)cn23)cc1`, the inhibition is 10.9% (inactive).

On to `CCOC(=O)N1CCN(S(=O)(=O)c2cc(C)c(C)cc2C)CC1`, for which the inhibition is -3.8% (inactive).

`C=CCNC(=S)Nc1ccc(Cl)c(S(=O)(=O)N2CCOCC2)c1`: the inhibition was -6.8% (inactive).

In the case of `CC1CCCN(CCC(=O)Nc2ccc(Br)cc2)C1` (centres undefined), the inhibition was -13.4% (inactive).

For `O=C1OC(Nc2ccc(F)cc2F)c2ccccc21` (centres undefined), the inhibition is -10.1% (inactive).

Regarding `COc1ccc(/C=C(/NC(=O)c2ccccc2)C(=O)N/N=C/c2ccncc2)c(OC)c1`, the inhibition was 18.6% (inactive).

For the compound `OCC(CO)(CO)N=Cc1c(O)ccc2ccccc12`, the inhibition was 37.3% (inactive).

For `CCOC(=O)/C(C)=C1\NC(C)(C)Cc2ccccc21`, the inhibition is 94.7% (active).

For `CC(C)(Cc1ccc(O)cc1)NC(=O)CC(=O)N=Nc1c(O)[nH]c2ccc(Br)cc12`, the inhibition is 1.3% (inactive).

With `COc1ccc(/C=C2\CC/C(=C\c3ccc(OC)c(OC)c3)C2=O)cc1OC`, the inhibition was 25.9% (inactive).

Turning to `COc1cc(CC(=O)OCC(=O)Nc2cc([N+](=O)[O-])ccc2F)cc(OC)c1OC`, the inhibition was 2.7% (inactive).

For the compound `CCOC(=O)c1c(-c2ccc(C)cc2)csc1/N=C/N(C)C`, the inhibition was 12.2% (inactive).

`Cc1ccccc1N1C(=O)CSC1=C(C#N)C#N`: the inhibition is -15.3% (inactive).

Consider `COc1cc(OC)cc(C(=O)NNC(=S)Nc2ccc(S(N)(=O)=O)cc2)c1`, for which the inhibition is -10.4% (inactive).

For `Cc1ccc(Cn2c(=O)sc3ccccc3c2=O)cc1`, the inhibition is 18.9% (inactive).

For `CN(C(=S)Nc1ccccc1)c1ccccc1`, the inhibition is 3.2% (inactive).

With `O=C(CCN1C(=O)C2CC=CCC2C1=O)N1CCN(c2ccccn2)CC1` (centres undefined), the inhibition is -3.3% (inactive).

On to `COc1ccc(CNS(=O)(=O)c2cccc(S(=O)(=O)N3CCOCC3)c2)cc1`, for which the inhibition was 6.7% (inactive).

Turning to `Cc1nn(-c2ccccn2)c2c1C(=O)C(Br)CC2` (centres undefined), the inhibition was 72% (active).

`CCSc1nnc(NC(=O)CC)s1`: the inhibition is 0% (inactive).

On to `C[C@H]1CC[C@H]2C(=O)N3[C@H](c4cccc(N5CCCC5=O)c4)[C@@H](C)CC[C@H]3C(=O)N2[C@@H]1c1cccc(N2CCCC2=O)c1`, for which the inhibition is -17.4% (inactive).

Turning to `Cc1ccc(-c2nnc(-c3ccccc3)c(-c3ccccc3)n2)cc1`, the inhibition was 8.3% (inactive).

Consider `Cc1cc2n(n1)SC(Nc1cc(Cl)ccc1Cl)N2` (centres undefined), for which the inhibition was 19.6% (inactive).

With `Nc1nc2c(s1)CCc1c-2cnn1-c1ccccc1`, the inhibition was 86.9% (active).

Consider `CCCCNC(=O)CSc1nc2ccccc2n1S(=O)(=O)c1ccc(Cl)cc1`, for which the inhibition was -2.1% (inactive).

As for `Cc1sc(NC(=O)COc2ccccc2)c(C#N)c1-c1ccccc1`, the inhibition was 4.5% (inactive).

For `OC(CNCc1ccccc1Cl)C(F)(F)F` (centres undefined), the inhibition was 5.4% (inactive).

As to `O=C(OC(C(=O)NCc1ccco1)C(OC(=O)c1ccccc1)C(=O)NCc1ccco1)c1ccccc1` (centres undefined), the inhibition is -6.4% (inactive).

With `CC(C)(C=O)C1=CC(=O)c2ccccc2C1=O`, the inhibition is -17.2% (inactive).

With `CCS(=O)(=O)N1CCC(C(=O)NCc2cccnc2)CC1`, the inhibition is 4.6% (inactive).

In the case of `Cc1ccc(S(=O)(=O)O/N=C2\CCCc3ccccc32)cc1`, the inhibition was 9.6% (inactive).

Turning to `COc1ccc2[nH]c(=O)c(CN(Cc3cccs3)C(=S)Nc3ccccc3)cc2c1`, the inhibition is 22.8% (inactive).

`NC(N)=N/N=C/c1ccc(Br)cc1`: the inhibition was -2.5% (inactive).

In the case of `O=C(CN1CCCC1)Nc1ccc(F)cc1`, the inhibition was -11.5% (inactive).

For `CCOC(=O)N1CCN(S(=O)(=O)Cc2ccccc2)CC1`, the inhibition was 104% (active).

Consider `Cc1ccc(NC(=S)C2=C(O)c3sccc3N(C)S2(=O)=O)cc1`, for which the inhibition was 56.1% (active).

In the case of `Cc1ccc2nc(N(CCCN(C)C)C(=O)COc3ccc(Cl)cc3)sc2c1`, the inhibition is -9.9% (inactive).

Consider `COc1ccccc1N1CCN(Cc2cc(Br)c(O)c3ncccc23)CC1`, for which the inhibition is 25.4% (inactive).

Take `CCc1ccc(NC(=S)Nn2cnnc2)cc1`: the inhibition was 54.2% (active).

For `CCc1cccc(CC)c1-n1c(SCC(=O)c2c(N)n(C)c(=O)n(C)c2=O)nnc1-c1cccnc1`, the inhibition was 17.2% (inactive).

For the compound `CCN1C(=O)c2cccc3c(NC(=O)C(C)(C)C)ccc1c23`, the inhibition was 13.8% (inactive).

In the case of `Nc1c2c(nc3ccc(Br)cc13)N(c1ccccc1)CC2`, the inhibition was 17% (inactive).

`O=c1oc2c(CN3CCOCC3)c(O)ccc2c2ccccc12`: the inhibition was 7.2% (inactive).

On to `CC(=O)c1cc(NC(=O)c2ccc([N+](=O)[O-])cc2)c(=O)oc1C`, for which the inhibition was -41% (inactive).

For the compound `CCC(CC)c1nc(C#N)c(NCc2ccccc2)o1`, the inhibition is 5.4% (inactive).

In the case of `CC1=NOC(=O)/C1=C\c1ccc(-c2ccc(Cl)c(C(=O)O)c2)o1`, the inhibition is 66.6% (active).

Take `O=[N+]([O-])c1c(NCCO)cc(N2CCC3(CC2)OCCO3)c2nonc12`: the inhibition was 60.3% (active).

Consider `Cc1occc1C(=O)NNC(=O)C1CCCCC1`, for which the inhibition is 20.4% (inactive).

With `COc1cc2nc(NC(=O)c3ccc(Cl)cc3)[nH]c(=O)c2cc1OC`, the inhibition was 25.5% (inactive).

Take `CCOC(=O)C1=C(C)NC(=O)CC1c1cc2c(cc1Br)OCO2` (centres undefined): the inhibition was 1.2% (inactive).

As to `CNCc1ccccc1Sc1cccc(O)c1`, the inhibition is -7% (inactive).

As for `C/C(=C\C(=O)OCC(=O)NCc1ccccc1)C(=O)OCC(=O)NCc1ccccc1`, the inhibition was 6% (inactive).

`COc1ccc(C(=O)CCC(C)(C)[N+](=O)[O-])cc1`: the inhibition is -6.3% (inactive).

Consider `Cc1ccnn1CC(=O)N/N=C/c1ccc2c(c1)OCO2`, for which the inhibition was -2.6% (inactive).

On to `O=C(O)c1cc(-c2ccc(/C=C3/SC(=S)N(Cc4ccccc4)C3=O)o2)ccc1Cl`, for which the inhibition is -29.3% (inactive).

Consider `Cc1ccc(NC(=S)N(CCCN2CCC(C)CC2)Cc2ccco2)cc1`, for which the inhibition was 81.3% (active).

In the case of `Oc1c(CN2CCc3ccccc3C2)cc(Cl)c2cccnc12`, the inhibition is 40% (inactive).

Take `Cc1ccc(C(=O)c2c[nH]cc2-c2ccccc2)cc1`: the inhibition is -1% (inactive).

In the case of `CSc1ccc(/C=C/C(=O)c2ccc(NC(=O)Cc3ccccc3)cc2)cc1`, the inhibition is 15.3% (inactive).

For the compound `COc1ccc(Cl)cc1N/C(N)=N/c1nc(CSc2ccc(C)cc2)cc(=O)[nH]1`, the inhibition is 3.7% (inactive).

Regarding `COc1ccc(C(=O)Nc2ccc(CN3CCCCC3)cc2)cc1`, the inhibition is 3% (inactive).

As to `COC(=O)C(C(=O)OC)c1ccc(-n2cccc2)cc1`, the inhibition was 11% (inactive).

Turning to `Oc1c(C(c2ccccc2Cl)N2CCCC2)ccc2cccnc12` (centres undefined), the inhibition was 32.1% (inactive).

Turning to `CCCC1=C(C(=O)OCC)C(/C=C/c2ccccc2)n2ncnc2N1` (centres undefined), the inhibition is 2.4% (inactive).

`CC(=O)N(C)c1nnc(-c2ccccn2)s1`: the inhibition is -0.7% (inactive).

As to `COc1ccc2ccccc2c1/C=N/NC(=O)c1sc(N)c(C#N)c1C`, the inhibition was 12.9% (inactive).

For the compound `O=C(CSc1nccc(=O)[nH]1)Nc1ccc(F)c(Cl)c1`, the inhibition was 1.7% (inactive).

Turning to `O=C(N/N=C/c1ccncc1)c1nc(-c2ccccc2)n2c1CCCCC2`, the inhibition is 5.7% (inactive).

Regarding `O=C1/C(=C\c2ccco2)SC(=S)N1c1ccccc1`, the inhibition was 22.8% (inactive).

For the compound `NC(=O)c1c(NC(=S)Nc2ccc(F)cc2)sc2c1CCCC2`, the inhibition is 18.7% (inactive).

For the compound `COc1ccc(N=C2SC(C(=O)N3CCN(c4ccccc4)CC3)CC(=O)N2C)cc1` (centres undefined), the inhibition is 5% (inactive).

Regarding `COc1ccc(CNC(=O)C(c2cccs2)N(C(=O)c2csnn2)C2CC2)cc1` (centres undefined), the inhibition was 93% (active).

Take `CCn1c(N)c(C(=O)NC)sc1=S`: the inhibition is 67.3% (active).

Regarding `O=[N+]([O-])c1cccc(-c2noc(COc3ccccc3)n2)c1`, the inhibition was 57.3% (active).

On to `Cn1c(SCC(=O)NCC2CCCO2)nnc1-c1ccc(S(=O)(=O)N2CCCC2)cc1` (centres undefined), for which the inhibition was -1.5% (inactive).

As to `COC(=O)c1ccc(C(=O)OC)c(NC(=O)COC(=O)c2ccc(OC)c(OC)c2OC)c1`, the inhibition is 7.2% (inactive).

For `Cc1cc(C)cc(NC(=S)Nc2cccc3cnccc23)c1`, the inhibition was 66.2% (active).

Turning to `CCCn1cc(CN2CCC(Cc3ccccc3)(C(=O)OCC)CC2)c(C)n1`, the inhibition was 5.2% (inactive).

Turning to `Cc1csc(NC(=O)c2cc(C)oc2C)n1`, the inhibition was -8.4% (inactive).

Regarding `CC(C)C(=O)Nc1ccccc1C(=O)OCC(=O)c1ccc2c(c1)OCCO2`, the inhibition is 12.7% (inactive).

For the compound `CCN(C(=O)COC(=O)c1cc(-c2ccccc2)nc2c1c(C)nn2-c1ccccc1)C1CCS(=O)(=O)C1` (centres undefined), the inhibition is 14.7% (inactive).

Turning to `O=[N+]([O-])C1=CC=C2C(=NC3(CCCCC3)N2O)C1=NC1CCCCC1`, the inhibition is 87.5% (active).

Consider `Cc1ccnc(N2C3CCC2CC(O)(c2ccccc2)C3)n1` (centres undefined), for which the inhibition was -0.2% (inactive).

For the compound `COc1cc(/C=C(\NC(=O)c2ccccc2)C(=O)Nc2cccc(O)c2)c([N+](=O)[O-])cc1OC`, the inhibition is 9.6% (inactive).
